Measurements as given in PubChem BioAssay AID1159580 (chemical genetic matrix, 2015).
About 2,000 (36%) of roughly 5,500 compounds were called active. Another 18% or so got no clear call; they are omitted. Cut-off read from the data, not from the text of the source: active = normalized growth mostly below about 0.91 (no sharp cut-off); inconclusive = no clear call, values can overlap the other calls; inactive = mostly above about 0.92. The list shows a part of the results.

Assay: chemical genetic growth profiling, strain panel (AID 1159580);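 note: tested at 20 µM; growth read once vehicle control cultures reached saturation at 30 °C; 1 = growth at the plate median or of vehicle wells; lower values mean less growth of the strain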
Conditions: S. cerevisiae deletion strains, growth OD

Measured: normalized growth

S=C(NCCc1csc2ccccc12)Nc1ccc(Cl)cc1
active: locus YHR030C, strain SLT2, stronger effect = lower value 0.5 | locus YHR205W, strain SCH9, stronger effect = lower value 0.566 | locus YLR113W, strain HOG1, stronger effect = lower value 0.536 | locus YPL256C, strain CLN2, stronger effect = lower value 0.667
inactive: locus YAR019C, strain CDC15, stronger effect = lower value 0.923 | locus YBL105C, strain PKC1, stronger effect = lower value 0.945 | locus YBR135W, strain CKS1, stronger effect = lower value 0.945 | locus YBR136W, strain MEC1, stronger effect = lower value 0.944 | locus YBR160W, strain CDC28, stronger effect = lower value 0.956 | locus YDL017W, strain CDC7, stronger effect = lower value 0.952 | locus YDL028C, strain MPS1, stronger effect = lower value 0.942 | locus YDL101C, strain DUN1, stronger effect = lower value 0.962 | locus YDL108W, strain KIN28, stronger effect = lower value 0.95 | locus YDL132W, strain cdc53, stronger effect = lower value 0.944 | locus YDL214C, strain PRR2, stronger effect = lower value 0.797 | locus YDR052C, strain DBF4, stronger effect = lower value 0.96 | locus YDR054C, strain cdc34, stronger effect = lower value 0.931 | locus YDR226W, strain ADK1, stronger effect = lower value 0.951 | locus YDR477W, strain SNF1, stronger effect = lower value 0.815 | locus YER123W, strain YCK3, stronger effect = lower value 0.719 | locus YER133W, strain GLC7, stronger effect = lower value 0.816 | locus YFL009W, strain cdc4, stronger effect = lower value 0.944 | locus YFL029C, strain CAK1, stronger effect = lower value 0.9 | locus YFR003C, strain YPI1, stronger effect = lower value 0.953 | locus YFR019W, strain FAB1, stronger effect = lower value 0.934 | locus YFR028C, strain CDC14, stronger effect = lower value 0.945 | locus YGR040W, strain KSS1, stronger effect = lower value 0.819 | locus YGR052W, strain FMP48, stronger effect = lower value 0.795 | locus YGR092W, strain DBF2, stronger effect = lower value 0.735 | locus YHR079C, strain IRE1, stronger effect = lower value 0.786 | locus YHR082C, strain KSP1, stronger effect = lower value 0.721 | locus YIL147C, strain SLN1, stronger effect = lower value 0.938 | locus YJL095W, strain BCK1, stronger effect = lower value 0.677 | locus YJL128C, strain PBS2, stronger effect = lower value 0.872 | locus YJL157C, strain FAR1, stronger effect = lower value 0.863 | locus YJR016C, strain ILV3, stronger effect = lower value 0.945 | locus YJR066W, strain TOR1 (second series), stronger effect = lower value 0.759 | locus YJR066W, strain TOR1, stronger effect = lower value 0.727 | locus YKL048C, strain ELM1, stronger effect = lower value 0.914 | locus YKL067W, strain YNK1, stronger effect = lower value 0.828 | locus YKL101W, strain HSL1, stronger effect = lower value 0.787 | locus YKL193C, strain SDS22, stronger effect = lower value 0.943 | locus YKL203C, strain TOR2, stronger effect = lower value 0.886 | locus YLR133W, strain CKI1, stronger effect = lower value 0.797 | locus YLR403W, strain SFP1, stronger effect = lower value 0.752 | locus YML070W, strain DAK1, stronger effect = lower value 0.808 | locus YMR001C, strain CDC5, stronger effect = lower value 0.946 | locus YMR205C, strain PFK2 (second series), stronger effect = lower value 0.84 | locus YMR277W, strain FCP1, stronger effect = lower value 0.941 | locus YNL006W, strain LST8, stronger effect = lower value 0.96 | locus YNL020C, strain ARK1, stronger effect = lower value 0.795 | locus YNL161W, strain CBK1, stronger effect = lower value 0.952 | locus YNL183C, strain NPR1, stronger effect = lower value 0.754 | locus YNL207W, strain RIO2, stronger effect = lower value 0.937 | locus YNL222W, strain SSU72, stronger effect = lower value 0.952 | locus YNL307C, strain MCK1 (second series), stronger effect = lower value 0.729 | locus YOL078W, strain AVO1, stronger effect = lower value 0.945 | locus YOL136C, strain PFK27, stronger effect = lower value 0.8 | locus YOR061W, strain CKA2, stronger effect = lower value 0.811 | locus YOR119C, strain RIO1, stronger effect = lower value 0.867 | locus YOR231W, strain MKK1, stronger effect = lower value 0.789 | locus YOR329C, strain SCD5, stronger effect = lower value 0.952 | locus YPL031C, strain PHO85, stronger effect = lower value 0.768 | locus YPL153C, strain RAD53, stronger effect = lower value 0.775 | locus YPL204W, strain HRR25, stronger effect = lower value 0.809 | locus YPL209C, strain IPL1, stronger effect = lower value 0.946 | locus YPR025C, strain CCL1, stronger effect = lower value 0.945 | locus YPR106W, strain ISR1, stronger effect = lower value 0.936 | locus YPR111W, strain DBF20, stronger effect = lower value 0.917 | strain NNK1, stronger effect = lower value 0.914 | strain TSCII, stronger effect = lower value 0.922
